{"source": "PubChem BioAssay (NCI)", "note": "The panel holds about 83,000 compounds, 20% with a hit somewhere; the sample as a whole holds those more often.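 The endpoint reported here, percent growth, reads 100 for growth as untreated, 0 for no net growth and -100 for all cells dead.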 Unmarked numbers belong to inactive results. Active and inactive are the calls of the source. How the source made its calls: active means growth percent below 10; inactive means the rest.", "data": [{"test_system": "OVCAR-4 ovarian", "experiment": "NCI-60 one-dose screen, 48 h (100 = growth as untreated, 0 = no growth, -100 = all killed)", "conditions": "10 µM unless noted", "values": [{"smiles": "O=C(/C=C/c1c(-c2ccc(Cl)cc2)nn(-c2ccccc2)c1C(F)(F)F)c1ccc(Cl)cc1", "growth": "89%"}, {"smiles": "Cc1c(C)c([N+](=O)[O-])c(C)c([N+](=O)[O-])c1C", "growth": "99.5%"}, {"smiles": "CCN(c1ccccc1)S(=O)(=O)c1cc([N+](=O)[O-])ccc1Cl", "growth": "25.1%"}, {"smiles": "COC1=CC(=O)c2ccccc2C1=O", "growth": "70.4%"}, {"smiles": "COC(=O)c1ccc2c(c1)[n+](=O)c(C(C)=O)c(C(F)(F)F)n2[O-]", "growth": "-42% (active)"}, {"smiles": "COc1cc(/C=C/C(=O)c2nc3cc(F)ccc3nc2C)cc(OC)c1OC", "growth": "77.8%"}, {"smiles": "Cc1nc2ccc(Cl)cn2c1-c1nnc(SCc2ccc([N+](=O)[O-])cc2)o1", "growth": "32.5%"}, {"smiles": "COc1ccc(/C=C/C(=O)Nc2cc(/C=C\\c3cc(OC)c(OC)c(OC)c3)cc(OC)c2OC)cc1OC", "growth": "47.7%"}, {"smiles": "C[C@H]1[C@H]2[C@H]3CC[C@@H]4[C@@]5(C)CC[C@H](O)C(C)(C)[C@@H]5CC[C@@]4(C)[C@]3(C)CC[C@]23CO[C@]1(C)[C@@H](C(=O)/C=C\\c1ccco1)C3", "growth": "111%"}, {"smiles": "COc1cc2cc(Oc3cccc(NC(=O)Nc4cc(C(F)(F)F)cc(C(F)(F)F)c4)c3)c(C)nc2cc1OC", "growth": "27.9%"}, {"smiles": "Cc1ncc(C(=O)Nc2ccc(CN3CCN(C)CC3)c(C(F)(F)F)c2)cc1C#Cc1cnc(N)cc1C#N", "growth": "30.2%"}, {"smiles": "Cc1ccc(-n2nc3c(c(C#N)c2=O)CC(c2ccccc2[N+](=O)[O-])C([N+](=O)[O-])=C3O)cc1", "note": "(centres undefined)", "growth": "75.2%"}, {"smiles": "C#Cc1cccc(NC(=O)c2cccc(NC(=O)CCl)c2)c1", "growth": "-38.1% [8.25 µM] (active)"}, {"smiles": "N#CC1=C(N)Oc2c(ccc3ccccc23)C1c1ccccc1Cl", "note": "(centres undefined)", "growth": "42.2%"}, {"smiles": "COc1ccc(-c2nc(S(=O)(=O)c3ccccc3)c(S(=O)CC(=O)N3CCC(C)CC3)o2)cc1", "note": "(centres undefined)", "growth": "28.8%"}, {"smiles": "COc1cc(C2C3=C(COC3=O)N(CCO)c3cc4c(cc32)OCO4)cc(OC)c1OC", "note": "(centres undefined)", "growth": "28.5%"}, {"smiles": "N#Cc1c(-c2ccccc2)nc2c(c(-c3ccccc3)nn2-c2ccccc2)c1-c1ccc(O)cc1", "growth": "72.2%"}, {"smiles": "CC(=O)[C@H]1CCC/C=C/[C@@H]2C[C@H](O)C[C@H]2[C@H](O)/C=C/C(=O)O1", "growth": "18.9%"}, {"smiles": "O=C1/C=C/[C@@H](O)[C@@H]2C[C@@H](O)C[C@H]2/C=C/CCC[C@H](CCc2cccc3ccccc23)O1", "growth": "14.4%"}, {"smiles": "CC(C)(C)[Si](C)(C)OC1[C@@H](O[Si](C)(C)C(C)(C)C)[C@@H](CNC(=O)NC(=O)CCl)O[C@H]1n1cnc2c(NC(=O)Nc3ccccc3)ncnc21", "note": "(some centres undefined)", "growth": "-42.3% (active)"}, {"smiles": "Cc1cc2c(c(C)c1Cl)C(=O)/C(=C/c1ccc(O)c(O)c1)O2", "growth": "96.3%"}, {"smiles": "COC(=O)C(CC=O)C(=O)C(=O)Nc1cccc(C(F)(F)F)c1", "note": "(centres undefined)", "growth": "105%"}, {"smiles": "CN(CCN(C)c1ccc(C(=N)N)cc1)c1ccc(C(=N)N)cc1", "growth": "98%"}, {"smiles": "O=C1/C=C/[C@@H](O)[C@@H]2C[C@@H](O)C[C@H]2/C=C/CCC[C@H](CCc2ccc3ncccc3c2)O1", "growth": "14.3%"}, {"smiles": "C#Cc1cccc(NC(=O)Nc2cccc(NC(=O)CCl)c2)c1", "growth": "-35.9% [8.25 µM] (active)"}, {"smiles": "CCNc1nc2ccc(Nc3ccnc4cc(Cl)ccc34)cc2[nH]1", "growth": "82.6%"}, {"smiles": "C=CCn1c(-c2ccc(-c3nc4ccc(C)cc4[nH]3)cc2)n[nH]c1=S", "growth": "90.4%"}, {"smiles": "O=C1Nc2ccccc2/C1=C\\c1c(-c2ccccc2)nc2ccccn12", "growth": "78.8%"}, {"smiles": "COc1cc(/C=C\\c2cc(OC)c(OC)c(OC)c2)cc(N)c1OC", "growth": "128%"}]}]}
